The source of these data is PubChem BioAssay.

Values without a mark were called inactive. Calls of active or inactive are those of the source. Unless noted, no stated cut-off is given here; in the data, active means inhibition above about 28%; inactive means the rest.

Assay [1] can be described thus: StAR promoter reporter inhibitors, counter-screen for LRH-1 inverse agonist project, cell-based, luminescence, high throughput (AID 651611). The conditions noted are these: StAR promoter luciferase reporter counterscreen, at 3.6 µM, active compounds read high.
For assay [2], the target named is Nuclear receptor subfamily 5 group A member 2 (Homo sapiens) (UniProt O00482). Briefly: NR5A2 activity suppression in reporter cells – cell-based, luminescence, confirmation (AID 651613; in the data active means inhibition above about 42%;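 further: HEK293T cells co-transfected with LRH-1 and StAR promoter luciferase reporter; 0% = vehicle wells and 100% = parental cells lacking receptor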). The note with it: cell-based LRH-1 luciferase reporter, inverse agonism; at 3.6 µM; active compounds read high.
Chain of Nuclear receptor subfamily 5 group A member 2 (Homo sapiens) (O00482 whole entry, looked up): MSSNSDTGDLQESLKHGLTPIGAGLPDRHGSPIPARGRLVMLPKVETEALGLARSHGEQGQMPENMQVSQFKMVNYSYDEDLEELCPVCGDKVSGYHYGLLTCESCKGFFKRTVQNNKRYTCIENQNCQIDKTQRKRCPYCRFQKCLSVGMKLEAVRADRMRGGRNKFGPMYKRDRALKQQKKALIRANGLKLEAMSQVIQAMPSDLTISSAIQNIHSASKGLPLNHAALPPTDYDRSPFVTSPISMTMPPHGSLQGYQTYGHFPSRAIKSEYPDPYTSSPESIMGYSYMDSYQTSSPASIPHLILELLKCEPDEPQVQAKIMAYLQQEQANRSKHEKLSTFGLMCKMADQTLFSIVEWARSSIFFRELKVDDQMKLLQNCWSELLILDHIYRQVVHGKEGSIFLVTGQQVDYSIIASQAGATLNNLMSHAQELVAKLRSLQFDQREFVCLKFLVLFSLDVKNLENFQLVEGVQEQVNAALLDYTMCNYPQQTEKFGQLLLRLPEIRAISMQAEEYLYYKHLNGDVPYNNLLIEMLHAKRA
The target in assay [3] is Steroidogenic factor 1 (Homo sapiens) (UniProt Q13285). The assay is described as follows: inverse agonism at SF1 nuclear receptor – cell-based, luminescence, high throughput, counter-screen for LRH-1 inverse agonist project (AID 651614; in the data active means inhibition above about 44%;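 further: cells cotransfected with StAR promoter reporter and SF1 expression vector; 0% = vehicle on cells with receptor and 100% = vehicle on cells lacking receptor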). The note with it: cell-based SF1 luciferase reporter, at 3.6 µM, active compounds read high.
Chain of Steroidogenic factor 1 (Homo sapiens) (Q13285 whole entry, looked up, the tested form may be a part): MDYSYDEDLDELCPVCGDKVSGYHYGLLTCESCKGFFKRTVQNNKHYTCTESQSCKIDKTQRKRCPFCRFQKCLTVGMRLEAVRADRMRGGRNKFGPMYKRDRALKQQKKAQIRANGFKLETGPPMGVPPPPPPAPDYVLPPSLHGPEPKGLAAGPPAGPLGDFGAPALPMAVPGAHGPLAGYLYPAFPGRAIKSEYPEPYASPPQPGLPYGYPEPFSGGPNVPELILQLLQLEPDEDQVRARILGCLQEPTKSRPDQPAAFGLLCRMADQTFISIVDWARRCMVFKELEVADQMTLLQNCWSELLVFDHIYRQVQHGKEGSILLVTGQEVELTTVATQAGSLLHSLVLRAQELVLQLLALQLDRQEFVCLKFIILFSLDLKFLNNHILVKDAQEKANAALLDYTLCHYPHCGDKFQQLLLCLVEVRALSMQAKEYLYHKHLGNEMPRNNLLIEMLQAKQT
The nature of assay [4]: compounds suppressing VP16-driven luciferase signal – cell-based, luminescence, high throughput, counter-screen for LRH-1 inverse agonist project (AID 651615; in the data active means inhibition above about 33%). The note with it: Gal4-VP16 luciferase reporter cells, at 3.6 µM, active compounds read high.

`Cn1c(=O)oc2cc(NC(=O)CCl)ccc21`: the inhibition in assay [1] is 51.8% (active); in assay [2] it was 61.6% (active); in assay [3] it was 71.3% (active); in assay [4], -65.2%.
For `CS(=O)(=O)N1CCN(c2ccc(NC(=O)CSc3nnc(-c4ccco4)o3)cc2)CC1` the same measures were 4.74%, 54% (active), 54.1% (active) and -2.76%.
The corresponding values for `O=C(Nc1ccccc1C(=O)Nc1nccs1)c1ccccc1` are 15.4%, 52.8% (active), 47.8% (active) and 2.34%.
The corresponding values for `CC(=O)c1cccc(NC(=O)c2ccc([N+](=O)[O-])o2)c1` are 25%, 61.7% (active), 61.9% (active) and -5.65%.
Consider `COc1ccc(CCNC(=O)CSc2nc3[nH]ncc3c(=O)n2-c2ccccc2Br)cc1OC`, for which the inhibition was 5.86% in assay [1], 57.3% (active) in assay [2], 43.1% (active) in assay [3] and -2.5% in assay [4].
The corresponding values for `COc1cccc(NC(=O)N(C)C[C@H]2Oc3cc(C#Cc4ccncc4)ccc3S(=O)(=O)N([C@H](C)CO)C[C@H]2C)c1` are 28% (active), 50.6% (active), 44.8% (active) and -37%.
The corresponding values for `CCOc1ccc(NC(=O)CSc2nnc(C(C)C)n2CC)cc1` are 0.92%, 49.3% (active), 50.3% (active) and -3.19%.
For the compound `Cc1ccc(NC(=O)CCl)c(C)c1`, the inhibition was 35% (active) in assay [1], 59.3% (active) in assay [2], 63.2% (active) in assay [3] and -43.6% in assay [4].
The corresponding values for `COc1cc([N+](=O)[O-])ccc1NC(=O)Cn1ccsc1=N` are 4.07%, 59.9% (active), 57.6% (active) and -3.33%.
For `COc1ccccc1-c1nnc2sc(-c3ccc(N(C)C)cc3)nn12` the same measures were 50.1% (active), 31%, 57.1% (active) and 31.2% (active).
The corresponding values for `CCOc1ccc(CCNC(=O)CN2C(=O)NC3(CCc4ccccc43)C2=O)cc1OCC` (centres undefined) are 13.9%, 49.8% (active), 45.7% (active) and -14%.
Consider `COc1cc2c(cc1OC)CN(C(=O)CN1CCN(S(=O)(=O)c3ccc(C)c(C)c3)CC1)CC2`, for which the inhibition in assay [1] was 19.9%; in assay [2], 49.3% (active); in assay [3], 45% (active); in assay [4], 16.1%.
In the case of `COc1ccc(S(=O)(=O)Nc2ccc3c(c2)n(C)c(=O)n3C)cc1F`, the inhibition in assay [1] is 19.6%; in assay [2] it was 46.2% (active); in assay [3], 52.1% (active); in assay [4] it was 7.89%.
For the compound `COCc1cc(C)n(CC(=O)Nc2ccc(N3CCOCC3)c(Cl)c2)c(=O)c1C#N`, the inhibition in assay [1] is -4.28%; in assay [2], 40.5%; in assay [3] it was 40.9%; in assay [4], 6.57%.
For `O=C(CSc1n[nH]c(-c2ccccc2)n1)Nc1ccc(N2CCOCC2)cc1` the same measures were 1.99%, 56.6% (active), 49% (active) and -15.3%.
The corresponding values for `Cc1ccc(NC(=O)c2ccc([N+](=O)[O-])o2)c(C)c1` are 11.1%, 54.7% (active), 54.6% (active) and -6.21%.
For `Cn1c(=O)c2c(nc(CN3CCOCC3)n2CC(=O)c2ccccc2)n(C)c1=O` the same measures were -4.41%, -0.49%, 1.97% and 5.48%.
Turning to `CC(=O)Nc1ccc(C2=CC(=O)CC(C)(C)C2)cc1`, the inhibition in assay [1] was 15.2%; in assay [2], 60.2% (active); in assay [3] it was 55.8% (active); in assay [4], -10.9%.
The corresponding values for `C#CCN(C[C@@H]1[C@@H](OC(=O)NCc2ccc(OC)c(OC)c2)[C@@H](OC(=O)NCc2ccc(OC)c(OC)c2)Cn2c(=O)ccc(=O)n21)S(=O)(=O)c1ccc(C)cc1` are 16.6%, 40%, 35.7% and 10.2%.
Consider `COc1cc(-c2noc(C)c2/C=C/c2ccc(N)cc2)cc(OC)c1OC`, for which the inhibition is 64.6% (active) in assay [1], 38.5% in assay [2], 55.2% (active) in assay [3] and -29.3% in assay [4].
For `O=C(CCl)NCCN1C(=O)S/C(=C\c2cccnc2)C1=O` the same measures were 10.2%, 55.9% (active), 57.4% (active) and -3.37%.
For `CC(C)C(=O)N1CCN(c2ccc(NC(=O)c3ccc([N+](=O)[O-])o3)cc2)CC1` the same measures were 8.38%, 59.5% (active), 60.5% (active) and -4.74%.
As for `CC(C)c1ccc(NC(=O)CSc2nc(=O)[nH]c3c2CCCC3)cc1`, the inhibition in assay [1] is 16.1%; in assay [2], 58.5% (active); in assay [3], 47.3% (active); in assay [4], -10.5%.
As for `O=C(NC1CCCC(C(F)(F)F)C1)c1ccc([N+](=O)[O-])o1` (centres undefined), the inhibition in assay [1] is 15.8%; in assay [2] it was 65.4% (active); in assay [3], 63% (active); in assay [4], -1.15%.
For `O=[N+]([O-])c1ccc(Sc2nnnn2-c2ccccc2)c(Cl)c1` the same measures were 5.41%, 25.6%, 37.7% and -13%.
The corresponding values for `CCCC(=O)N1CCN(c2ccc(NC(=O)c3ccc([N+](=O)[O-])o3)cc2)CC1` are -1.48%, 52.9% (active), 55.4% (active) and -18.4%.
